From PubChem BioAssay AID1259313 (Sanford-Burnham Center for Chemical Genomics, 2017) come the findings set out here.

SMILES strings stand for the structures. In all, about 340,000 compounds went through this assay and about 8,500 (2.5%) were called active. This excerpt belongs to a sample that is enriched for actives. A number with no mark means an inactive call.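 The calls were made as follows: active = melting temperature shift of at least 10% of the positive control shift, at one fixed dose; inactive = the rest.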

For the experiment, the system named is Glutamate receptor ionotropic, NMDA 3A (GRIN3A) ligand-binding domain. In words: NR3A LBD thermal stabilization by compounds – biophysical, differential scanning fluorimetry, uHTS, primary screen (AID 1259313). The following applies: at 25 µM, stronger effect = higher value, 0% = protein alone, 100% = glycine-bound protein.
Turning to `C=CCn1c(C)cc(C2=NNC(=NCC)SC2)c1C`, the Tm shift relative to glycine control was -0.92%.
As for `C=CCn1c(SCc2ccc(C(=O)NCCO)cc2)nc2ccccc2c1=O`, the figure is -2.22%; as for `Oc1ccc(/C=N/Nc2ccc(C(F)(F)F)cn2)cc1O`, 21.1% (active); as for `Cc1ccc(-n2nc3cc(C)c(NC(=O)c4cccnc4)cc3n2)cc1`, -2.09%.
Under `NS(=O)(=O)c1ccc(NC(=O)COC(=O)c2ccco2)cc1` stands -3.86%.
Under `Cc1ccc(NC(=O)Cn2nnc(C(=O)NCc3ccco3)c2N)c(C)c1` stands 1.53%; under `Cc1csc2nc(O)c(C(=O)NCCN3CCOCC3)c(=O)n12`, 1.24%.
Consider `O=C1C2N=NN(CC(=O)N3N=C(c4cccc5ccccc45)CC3c3ccccc3)C2C(=O)N1c1ccccc1` (centres undefined), for which the Tm shift relative to glycine control was -0.6%.
For `CCOc1ccc(N2C(=O)CC(N(CCc3ccc(OC)c(OC)c3)C(=S)Nc3ccccc3)C2=O)cc1` (centres undefined), the Tm shift relative to glycine control was 14.8% (active).
In the case of `Cc1ccc(NC(=O)CSc2nc(CSc3ccc(C)cc3)cc(=O)[nH]2)cc1`, the Tm shift relative to glycine control is -30.2%.
As to `CC(Oc1cccc(NC(=O)c2cccs2)c1)C(=O)c1ccccc1` (centres undefined), the Tm shift relative to glycine control is -12.8%.
As for `O=C(CSc1ncnc2scc(-c3ccccc3)c12)NCc1ccc2c(c1)OCO2`, the figure is -0.99%; as for `Cc1ccc(-n2nc(C)c(/C=N/NC(=O)c3cccs3)c2Cl)cc1`, -1.88%; as for `O=C(Nc1ccc(Sc2ccc(Br)cc2)cc1)c1ccco1`, 11.6% (active).
As for `N#CCc1c[nH]c2ccc([N+](=O)[O-])cc12`, the figure is 14% (active); as for `O=C(NNC(=O)c1cccc(S(=O)(=O)Nc2ccc(Cl)cc2)c1)c1ccc(=O)[nH]c1`, 0.33%; as for `Cc1ccc(C(=O)/C=C/c2c(C)nn(-c3ccccc3)c2Cl)cc1`, -10.2%.
As for `COc1ccccc1CC(=O)Nc1ccc([N+](=O)[O-])cc1OC`, the figure is 10.2% (active).
With `CCc1ccc(-c2cc(C)no2)cc1S(=O)(=O)NCCc1ccc(S(N)(=O)=O)cc1`, the Tm shift relative to glycine control is -4.05%.
Consider `Cn1nc(C(F)(F)F)c(C(=O)Nc2cccc(C(F)(F)F)c2)c1SCc1ccc(Cl)cc1`, for which the Tm shift relative to glycine control was 6.13%.
As for `O=C1c2ccccc2C(=O)N1CCC#Cc1ccc2cc(C3(O)CCCCC3)oc(=O)c2c1`, the figure is 35.3% (active).
As for `Cc1ccc(NS(=O)(=O)c2ccc(N/N=C/c3ccccc3OCC(=O)O)c([N+](=O)[O-])c2)c(C)c1`, the figure is 3.61%; as for `O=C1CN(C(=O)CN2C(=O)NC3(CCCCC3)C2=O)c2ccccc2N1`, -0.31%; as for `O=C(CCl)Nc1ccc(Sc2ccc(NC(=O)CCl)cc2)cc1`, -12.3%.
As for `Cc1ccc(N=C2NC(=O)/C(=C/C=C/c3ccco3)S2)cc1C`, the figure is 9.42%; as for `Cc1ccc(Nc2ccccc2N)cc1`, 0.92%.
With `CCCN1C(=O)C(NS(=O)(=O)c2ccc(N)cc2)(C(F)(F)F)C(C(=O)OC)=C1C` (centres undefined), the Tm shift relative to glycine control is 13.6% (active).
Under `O=C(NCc1cccnc1)c1cccc(-c2cc3ccccc3oc2=O)c1` stands -2.7%.
As for `O=C1CC(Cc2ccccc2)C(=O)N1c1ccc(Cl)cn1` (centres undefined), the figure is 1.69%; as for `O=C(COC(=O)/C=C/c1cccc(Cl)c1)NCCc1ccccc1`, 0.53%.
Take `CCCCN(C)C(=O)C1CCN(Cc2ccccn2)CC1`: the Tm shift relative to glycine control was 1.37%.
As for `CCN(CC)S(=O)(=O)c1ccc(NC(=O)c2cccnc2Cl)c(NC(=O)c2cccnc2Cl)c1`, the figure is -0.78%; as for `COc1ccc2ccccc2c1CNc1nnnn1C`, 0.15%.
As for `O=C(Nc1ccc(Cl)cc1)c1cccc(OC(=S)N2CCOCC2)c1`, the figure is -0.47%.
As for `COc1ccc(Oc2cn[nH]c2-c2ccc(OC)cc2O)cc1`, the figure is 17.8% (active).
Take `CCOC(=O)c1ccc(NC(=O)CS(=O)(=O)c2cn(CC)c3ccccc23)cc1`: the Tm shift relative to glycine control was -11.8%.
Under `COc1ccc(C)cc1S(=O)(=O)N(CC(=O)Nc1cccc([N+](=O)[O-])c1)c1ccc(C)cc1` stands 17.5% (active).
As for `NC(=S)c1ccc(C(N)=S)o1`, the figure is 9.83%; as for `Cc1cc(NS(=O)(=O)c2ccc(NC(=S)NC(=O)c3ccc(F)cc3Cl)cc2)no1`, 0.87%; as for `CC(C)C(=O)Nc1cccc(NC(=O)c2ccc([N+](=O)[O-])cc2Cl)c1`, -1.57%.
Under `c1ccc(-c2cc(N3CCCCC3)c3ccccc3n2)cc1` stands 0.96%; under `Cc1ccc(C)c(C(=O)N2CCC(n3nccc3NC(=O)C3CC3)CC2)c1`, 0.44%; under `O=C(Cn1c2[n+](c3ccc(C(F)(F)F)cc31)CCCCC2)Nc1c(F)cccc1F`, -0.45%.
`O=C(CN1CCN(S(=O)(=O)c2ccc(Cl)s2)CC1)NCc1ccc(Cl)cc1`: the Tm shift relative to glycine control is -1.27%.
Take `COc1cccc(Cn2cc(/C=N/NC(=O)c3cc(O)cc(O)c3)c3ccccc32)c1`: the Tm shift relative to glycine control was 15.4% (active).
As to `Fc1ccc2nc(Nc3nc4c(s3)CCCC4)sc2c1`, the Tm shift relative to glycine control was -1.71%.
As to `COc1ccc(Cl)cc1NC(=O)COc1ccc2c(c1)OCO2`, the Tm shift relative to glycine control was -1.71%.
As for `O=c1[nH]c(CSc2ncc(-c3ccc(F)cc3)n2Cc2ccco2)nc2ccccc12`, the figure is -0.27%.
`CC(C)c1ccc(S(=O)(=O)N2CCN(C(C)C(=O)NC3CCCC3)CC2)cc1` (centres undefined): the Tm shift relative to glycine control is -0.92%.
As for `CCOc1ccccc1-c1cc(C(=O)N2CCOCC2)c2ccccc2n1`, the figure is 12.6% (active).
Under `CCOC(=O)c1nnn(CC(=O)Nc2cccc(F)c2)c1C(=O)OCC` stands -0.09%; under `CCOC(=O)N1CCN(C(=O)c2ccccc2SCC(=O)NCC2CCCCC2)CC1`, 0.96%.
Under `CCSc1nsc(NC(=O)Nc2cccc(C(C)=O)c2)n1` stands 0.77%; under `CC/C(=N/Nc1ccccc1)c1cnnc(SC)n1`, 1.52%; under `O=C(O)c1ccc(/C=N/NC(=O)c2ccc(Br)cc2)cc1`, -0.55%.
As to `CC(C)n1cnc2c(Nc3cccc(Cl)c3)nc(N(CCO)CCCO)nc21`, the Tm shift relative to glycine control was 1.29%.
With `CCC1CCCCN1CCNS(=O)(=O)c1ccc2c(c1)CCN2C(C)=O` (centres undefined), the Tm shift relative to glycine control was -1.49%.
As for `CC(C)Oc1ccc(S(=O)(=O)N2CCOCC2)cc1NC(=O)C1CCCC1`, the figure is 2.72%; as for `CCOc1ccc(N=C2NC(=O)S/C2=C\c2ccc(O)cc2)cc1`, 15.1% (active).
